This is a sample that favours compounds with a hit; in the whole collection about 8.1% have one here.
Epigenetic reg: derepresses silenced GFP reporter in murine cells | actives 0.2% (n = 280,000) | AID 1865 | murine LDR cells, GFP reporter derepression, 30 h | Potency, µM (top dose mostly 53.9 µM), without a hit: top-dose GFP activation, actives largely listed as activators; also: % of control where 0% means no effect; nearly all actives have a fitted effect of over 60% in size
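Reporter derepression read as number of fluorescent GFP-positive objects, 20-120 um in size, counted by laser-scanning cytometer. Mouse LDR line with an epigenetically silenced CMV-GFP locus; compound incubation 30 h, 37 C.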
Sfp inh: Sfp phosphopantetheinyl transferase inhibition | Q9F4F7 | Biochemical Sfp PPTase activity, qHTS | Potency, µM, without a hit: largest response in the series, negative = inhibition, hits mostly inhibitors | actives 3.5% (n = 310,000);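 also: the enzyme is Sfp with the accession as filed and its product quenches rhodamine fluorescence; 0% = enzyme reaction without inhibitor and -100% = no enzyme wells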
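Fluorescence-quenching assay with 15 nM Sfp, 5 uM rhodamine-CoA and 12.5 uM BHQ-2-labelled ybbR peptide in pH 7.6 Hepes/MgCl2 buffer. Enzyme was pre-incubated with compound for 15 min at room temperature. Rate was taken from the 30-min fluorescence change (525/598 nm).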
ClpP mod: qHTS Assay for Activators of ClpP | ATP-dependent Clp protease proteolytic subunit (Bacillus subtilis (strain 168)), P80244 | purified B. subtilis ClpP, FRET peptide cleavage, 20 min | Potency, µM (doses to about 57.5 µM), for inactives: at the highest dose activity change, negative = active | actives 1.9% (n = 340,000); active = well fitted falling curve with a large enough effect; inconclusive = small, poorly fitted or top-dose-only effect; inactive = no such curve, though single readings can be large or run the other way; also: the source files actives as falling curves though it sought activators and does not explain the sign; nearly all actives have a fitted effect of over 65% in size
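FRET quenching reversal measured ClpP activation: 10 microg/mL B. subtilis ClpP at pH 8 with the FRET-FV decapeptide, read at 430 nm after 320 nm excitation. The 20-min minus 0-min signal was scaled between DMSO/no-enzyme wells and ADEP (5.8 microM final).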
RORgamma inh: ROR gamma (mouse) transcription inhibition. actives 5.4% (n = 310,000). Potency, µM (series often up to 53.6 µM), for inactives: at the highest dose activity change, negative = inhibition, actives largely listed as inhibitors. Drosophila S2 Gal4-RORgamma UAS-luciferase reporter, 20 h. AID 2551; also: % is scaled to controls: 0 for no effect and ±100 for the full control effect; nearly all actives have a fitted effect of over 60% in size
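Stably transfected Drosophila Schneider cells are the test system, with ROR gamma fused to Gal4 and luciferase under UAS control; luminescence is read after 20 hr of 700 uM copper sulfate induction at ambient temperature.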
VP16 counter: Gal4-VP16 reporter inhibition counter-screen. actives 3.5% (n = 310,000). Drosophila S2 Gal4-VP16 UAS-luciferase, luminescence, 20 h. Potency, µM (top dose mostly 53.6 µM), without a hit: at the top dose activity, negative = inhibition, actives largely listed as inhibitors. AID 2546;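 also: Gal4-VP16 expression switched on by copper sulfate through the metallothionein promoter; % is scaled to controls: 0 for no effect and ±100 for the full control effect; nearly all actives have a fitted effect of over 50% in size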
PINK1 modulator: PINK1 expression modulation; PINK1 immunofluorescence, high-content cytometry, 24 h; Potency, µM (titrated, usually from 76.6 µM), inactives show at the top dose activation (PINK1 increase), most hits filed as activators; actives 0.2% (n = 410,000); AID 624263; active = well fitted activation curve with a large enough effect; inconclusive = small, poorly fitted or top-dose-only effect; cell line not stated here; also: % of control where 0% means no effect; nearly all actives have a fitted effect of over 65% in size
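PINK1 protein level read as immunofluorescence by microplate cytometer in a fixed, stained stable cell line after 24 h exposure to five compound concentrations, with CCCP as control.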
* hit, by the source's call; ? = inconclusive; nt = not tested or not shown; [ ] = remark or other dose. Unless noted, calls follow the shape of the dose curve; as a rule, active = well fitted curve in the direction sought with a large enough effect; inconclusive = small, poorly fitted or top-dose-only effect, or another doubt; inactive = no such curve, though single readings can be large; an effect the other way counts as inactive or inconclusive. Potency is read from the fitted curve at half-maximal effect.

SMILES	Epigenetic reg	Sfp inh	ClpP mod	RORgamma inh	VP16 counter	PINK1 modulator
Cc1cc(NCCO)nc(-n2nc(C)cc2C)n1	0%	0%	-3%	6.3µM*	20µM*	-1%
COc1ccc(OC)c(NS(=O)(=O)c2ccc(N3CCCCS3(=O)=O)cc2)c1	-3%	nt	-1%	nt	nt	1%
CCCCn1c(=O)c2oc3ccccc3c2n(CC(=O)Nc2ccc(CC)cc2)c1=O	5%	nt	-3%	nt	nt	1%
Cn1cc(CNCCCn2ncc3ccccc32)c(-c2ccccc2F)n1	-1%	18%	-7%	28%	-8%	-1%
CCCOc1ccccc1-c1nc2c([nH]1)c(=O)[nH]c(=O)n2C	5%	3%	32µM*	-13%	-9%	12%
O=C(CSc1nc2ccc([N+](=O)[O-])cc2[nH]1)NC1CCCCCC1	0%	23%	-2%	?	?	14µM*
CCn1cc(C(=O)O)c(=O)c2cnc(N3CCN(C(=S)Nc4ccccc4Cl)CC3)nc21	1%	18%	-10%	-9%	0%	0%
CC(NC(=O)c1ccc2c(c1)sc1nc(-c3ccc(F)cc3)cn12)C12CC3CC(CC(C3)C1)C2 (stereo unspecified)	1%	nt	-6%	nt	nt	3%
Cc1oc2c(c(C)cc3oc(=O)c(CC(=O)NCCc4ccc(Cl)cc4)c(C)c32)c1C	-1%	nt	-11%	nt	nt	0%
CC1=CC2=C(OC1N(C)C)c1cccc3cccc(c13)C2=O (stereo unspecified)	?	?	-1%	8.9µM*	?	0%
Cc1ccc(C2Nc3ccccc3C(=O)N2Cc2ccco2)cc1 (stereo unspecified)	3%	-11%	25µM*	10%	3%	2%
Cn1cc(C(=O)NCc2ccccc2)c(=O)c2cc(S(=O)(=O)N3CCCCCC3)ccc21	-2%	nt	1%	nt	nt	1%
COc1cc2c(cc1NC(=O)COc1ccc3ccccc3c1)oc1ccccc12	0%	?	3.2µM*	31%	-4%	-1%
COc1cc(OC)nc(-n2ncc(Br)c(Br)c2=O)n1	-6%	4%	-3%	2.2µM*	4.5µM*	-3%
O=C1c2cccc3cccc(c23)C(=O)N1c1nncs1	-1%	10%	16µM*	-27%	1%	-1%
COc1ccc(/C=N/Nc2cc(N3CCCC3)nc(N3CCCC3)n2)cc1	2%	50µM*	nt	13µM*	-5%	?
COc1ccc(N(C(=O)c2cccc(C)c2)S(=O)(=O)c2ccc3c(c2)n(C)c(=O)n3C)cc1	1%	nt	0%	nt	nt	-2%
Cc1cc2oc(C(=O)N(Cc3ccccc3F)C3CCS(=O)(=O)C3)c(C)c2cc1Cl (stereo unspecified)	-2%	nt	-1%	nt	nt	0%
O=S(=O)(c1cccc(-c2n[nH]c(=S)n2C2CCCC2)c1)N1CCOCC1	2%	-10%	0%	?	-8%	-1%
CCc1ccccc1NC(=O)CCNS(=O)(=O)c1ccc2c(c1)CCN2C(=O)C1CC1	0%	nt	2%	nt	nt	-2%
N#C/C(=C(/O)COC(=O)c1cccnc1Cl)c1nc2ccccc2[nH]1	0%	7%	nt	7.9µM*	?	5%
COc1ccc(CNS(=O)(=O)c2ccc3c(c2)C(C)(C)C(=O)N3C)cc1OC	-2%	nt	0%	nt	nt	0%
COC1=CC(=O)c2ccccc2C1=O	nt	nt	3%	nt	nt	20%
Cc1ccccc1OCC(=O)NC(=S)Nc1cccc2cc(O)ccc12	nt	0%	0%	-58%	?	-2%
O=C(O)CSc1ncnc2sc(-c3ccccc3)cc12	-2%	1%	nt	8%	-18%	1%
SMILES	Epigenetic reg	Sfp inh	ClpP mod	RORgamma inh	VP16 counter	PINK1 modulator
CCc1nnc(NC(=O)CCC(=O)N2CCN(c3ccccn3)CC2)s1	0%	3%	18µM*	0%	-5%	2%
O=S(=O)(Nc1nc2ccccc2nc1N1CCc2ccccc2C1)c1ccc(Cl)cc1	-1%	11%	?	33%[10 µM]	?	16µM*
O=C(CSc1nc2ccc([N+](=O)[O-])cc2[nH]1)NC1CCCCC1	-1%	17%	-1%	-27%	-1%	?
COc1cc2[nH]c(=O)n(Cc3ccc(C(=O)NCC4CCCO4)cc3)c(=O)c2cc1OC (stereo unspecified)	0%	17%	25µM*	-17%	4%	5%
CC1CN(C2CCN(C(=O)COc3ccc(Cl)cc3)CC2)CC(C)O1 (stereo unspecified)	0%	71µM*	?	-27%	1%	-2%
COc1cccc(C2CC3(CC(C)(C)NC(=S)N3)Oc3cc(O)ccc32)c1 (stereo unspecified)	0%	-17%	6%	-38%	-1%	4%
CCOc1ccc(N2CSC3=C(C#N)C(c4ccco4)CC(=O)N3C2)cc1 (stereo unspecified)	-7%	3.2µM*	-1%	19%	12%	?
Cc1cc(-c2n[nH]c(=S)n2/N=C/c2cccs2)n[nH]1	0%	-2%	1%	-10%	?	-1%
COc1ccc(OC)c(CCNC(=O)CCc2cn(Cc3cc(C)ccc3C)c3ccccc23)c1	4%	nt	?	nt	nt	-1%
Cc1ccc(C(=O)N/N=C(/CC(=O)c2cccs2)C(F)(F)F)cc1	0%	19%	1%	11µM*	7.1µM*	45µM*
COCc1nnc(NC(=O)c2ccc(S(=O)(=O)N(C)C3CCCCC3)cc2)o1	-1%	-4%	1%	1.6µM*	4.5µM*	-2%
CCc1nc2sc3c(c2c(=S)[nH]1)CC(C)(C)OC3	nt	7%	nt	2µM*	6.3µM*	3%
Cc1ccc(C)c(NC(=S)NC(C)C(c2ccccc2)N2CCN(C)CC2)c1 (stereo unspecified)	1%	21%	-1%	13µM*	-17%	-1%
Cc1c(Cl)cccc1NC(=S)NNS(=O)(=O)c1ccc([N+](=O)[O-])cc1	nt	16%	0%	4.5µM*	7.1µM*	2%
Cc1ccccc1C(=O)Nc1nnc(S(=O)(=O)N(C)Cc2ccco2)s1	nt	45µM*	-5%	?	7%	1%
Cn1c2c(c3cnc4cc(Cl)ccc4c31)CN(Cc1ccc(Cl)cc1)CC2	nt	nt	?	nt	nt	1%
CCOCCCn1c(=S)[nH]c2cc(C(=O)N3CCN(C4CCCCC4)CC3)ccc2c1=O	nt	5%	0%	0%	-14%	1%
NC1=NN=C(N2N=C(c3ccccc3)CC2(O)C(F)(F)F)n2ncnc2C1 (stereo unspecified)	-2%	17%	3%	13µM*	?	2%
Cc1ccc(C(=O)/C=C\C(=O)c2ccc(C)cc2)cc1	0%	1.8µM*	1%	-94%	10µM*	2%

Screening results (PubChem BioAssay)
